Values joined by “and” are separate entries in the source; they are usually repeats but may differ in a detail not shown here. Equal entries are not always repeated. Structures can show the parent of a compound that is named as a salt.

In the first assay the test system is K562. In words: cell viability relative to vehicle control; higher = less cytotoxic. Conditions: 10 µM; SRSF2 genotype: SRSF2 P95H/wt. A digest of the protocol: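 Each screen used CRISPR-edited mutant and wild-type clones from four leukaemia lines. Compounds were acoustically dispensed at a single 10 µM dose, and CellTiter-Glo luminescence was read after 48 h with the supernatant first removed. Viability was analysed in Genedata Screener and given as percent of the on-plate vehicle control.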
Turning to `CC1(C)CCCC2(C)C1CCC1(C)OCCC12` (single isomer, unassigned; (-)) [(-)-Ambroxide], the cell viability (commonly a read-out of living cells in per cent, often relative to untreated cells) was 94.6% and 94.5%.
On the same count and under the same terms, as for `CCOc1nc2cccc(C(=O)OC(C)OC(=O)OC3CCCCC3)c2n1Cc1ccc(-c2ccccc2-c2nn[nH]n2)cc1` (centres undefined) [Candesartan cilexetil (Atacand)], the figure is 95.6% and 97.9%.
On the same count and under the same terms, as for `COc1cc2c(=O)c3c(O)c([C@@H]4O[C@H](CO[C@@H]5OC[C@](O)(CO)[C@H]5O)[C@@H](O)[C@H](O)[C@H]4O)c(O)cc3oc2cc1O` [Polygalaxanthone III], the figure is 99.2% and 105%.
On to `O=[N+]([O-])c1ccc2c(c1)S(=O)(=O)C=C2` [Stattic], for which the cell viability is 8.02% and 0.43%.
In the case of `CC(C)OC(=O)OCOP(=O)(CO[C@H](C)Cn1cnc2c(N)ncnc21)OCOC(=O)OC(C)C` [Tenofovir Disoproxil Fumarate], the cell viability is 92.9% and 94.9%.
Regarding `CC(=O)OC(C)(C)CCC(=O)[C@](C)(O)[C@H]1[C@H](O)C[C@@]2(C)[C@@H]3CC=C4[C@@H](C[C@H](O)[C@@H](O)C4(C)C)[C@]3(C)C(=O)C[C@]12C` [Curcurbitacin IIA], the cell viability is 67.7% and 75.2%.
Still for that read-out and setting: as for `CC(C)NC[C@@H](C(=O)N1CCN(c2ncnc3c2[C@H](C)C[C@H]3O)CC1)c1ccc(Cl)cc1` [Ipatasertib (GDC-0068)], the figure is 90.8% and 87.6%; as for `O=C1C(=Cc2cccnc2)C(=O)c2ccccc21`, 110% and 102%; as for `N[C@@H](CSC(c1ccccc1)(c1ccccc1)c1ccccc1)C(=O)O`, 43.2% and 34.9%.
As to `CC(C)=CC[C@@H](O)C1=CC(=O)c2c(O)ccc(O)c2C1=O` [Shikonin], the cell viability was 1.68% and 0.52%.
On the same count and under the same terms, as for `C[C@H]1CN(C[C@H](Cc2ccccc2)C(=O)NCC(=O)O)CC[C@@]1(C)c1cccc(O)c1` [Alvimopan dihydrate], the figure is 110% and 102%.
On the same count and under the same terms, in the case of `CC(=O)O[C@H]1CC(=O)OC(C)(C)[C@@H]2CC(=O)[C@]3(C)[C@H](CC[C@@]4(C)[C@@H](c5ccoc5)OC(=O)[C@H]5O[C@]543)[C@@]12C` [Nomilin] it was 101% and 95.9%.
For the compound `CC(C)(C)c1nc(-c2ccc(NC(=O)Nc3cccc(C(F)(F)F)c3)c3ccccc23)c2c(N)nccn12` [kira6], the cell viability was 10.9% and 7.91%.
The same measure, in the same setting: as for `COc1ccc2[nH]c([S+]([O-])Cc3ncc(C)c(OC)c3C)nc2c1` (centres undefined) [Omeprazole (Prilosec)], the figure is 97.3% and 91.5%; as for `COc1ccc2cc([C@H](C)C(=O)O)ccc2c1` [Naproxen Sodium], 99.4% and 104%.
The same measure, in the same setting: as for `C#C[C@]1(O)CC[C@H]2[C@@H]3CCC4=CCCC[C@@H]4[C@H]3C(=C)C[C@@]21CC` [Desogestrel], the figure is 77.9% and 78.3%.
Consider `COc1ccc2c(c1)c(C1=C(c3c[nH]c4ccccc34)C(=O)NC1=O)cn2CCCN(C)C`, for which the cell viability is 84.2% and 80.9%.
Same read-out and setting: in the case of `C[C@@H]1CC[C@]2(C(=O)O[C@@H]3O[C@H](CO)[C@@H](O)[C@H](O)[C@H]3O)CC[C@]3(C)C(=CC[C@@H]4[C@@]5(C)CC[C@H](O)[C@@](C)(CO)[C@@H]5CC[C@]43C)[C@@H]2[C@]1(C)O` [Pedunculoside] it was 109% and 108%; in that of `CCc1cc(Nc2nccc(-c3c(-c4ccc(OC)c(C(=O)Nc5c(F)cccc5F)c4)nc4ccccn34)n2)c(OC)cc1N1CCC(N2CCN(S(C)(=O)=O)CC2)CC1`, 88.6% and 96.3%.

Staying with this assay, now noted: 10 µM; SRSF2 genotype: SRSF2 wt/wt.
`NS(=O)(=O)c1cc2c(cc1Cl)N=CNS2(=O)=O` [Chlorothiazide]: the cell viability came to 94.5%.
For the compound `CC(C)CCCC(C)C1CCC2C3CCC4CC(O)CCC4(C)C3CCC12C` (centres undefined) [Dihydrocholesterol], the cell viability amounted to 92.6%.
As for `CC(C)c1c(C(=O)Nc2ccccc2)c(-c2ccccc2)c(-c2ccc(F)cc2)n1CC[C@@H](O)C[C@@H](O)CC(=O)O` [Atorvastatin calcium (Lipitor)], the cell viability is 56.9%.
On the same count and under the same terms, as for `O=C1CCC(N2C(=O)c3ccccc3C2=O)C(=O)N1` (centres undefined) [Thalidomide], the figure is 84.5%.
Still for that read-out and setting: in the case of `COc1ccc(C2=N[C@@H](c3ccc(Cl)cc3)[C@@H](c3ccc(Cl)cc3)N2C(=O)N2CCNC(=O)C2)c(OC(C)C)c1` [Nutlin-3] it was 89.2%.
Regarding `CC1(C)C(O[C@@H]2OC[C@@H](O)[C@H](O)[C@H]2O)CC[C@]23CC24CC[C@]2(C)[C@@H]([C@@]5(C)CC[C@@H](C(C)(C)O)O5)[C@H](O)C[C@@]2(C)C4C[C@@H](O[C@@H]2O[C@H](CO)[C@@H](O)[C@H](O)[C@H]2O)C13` (some centres undefined) [Astragaloside IV], the cell viability was 113%.
On to `COC(=O)N[C@H](C(=O)N[C@@H](Cc1ccccc1)[C@@H](O)CN(Cc1ccc(-c2ccccn2)cc1)NC(=O)[C@@H](NC(=O)OC)C(C)(C)C)C(C)(C)C` [Atazanavir sulfate], for which the cell viability was 102%.
Same read-out and setting: in the case of `CCCCCCCC/C=C\CCCCCCCC(=O)OCC` [Ethyl Oleate] it was 97.8%; in that of `O=CC[C@@H](O)[C@H](O)[C@H](O)CO` [2-Deoxy-D-glucose], 99.2%; in that of `C[S+](CC[C@H](N)C(=O)[O-])C[C@H]1O[C@@H](n2cnc3c(N)ncnc32)[C@H](O)[C@@H]1O` (some centres undefined) [Ademetionine], 119%.
In the case of `O=C1c2ccccc2C(=O)C1c1ccccc1` [Phenindione (Rectadione)], the cell viability is 105%.
On to `CNCC[C@@H](Oc1ccccc1C)c1ccccc1` [Atomoxetine HCl], for which the cell viability worked out at 108%.
For the compound `CCNC(=O)[C@@H]1CCCN1C(=O)[C@H](CCCN=C(N)N)NC(=O)[C@H](CC(C)C)NC(=O)[C@@H](CC(C)C)NC(=O)[C@H](Cc1ccc(O)cc1)NC(=O)[C@H](CO)NC(=O)[C@H](Cc1c[nH]c2ccccc12)NC(=O)[C@H](Cc1cnc[nH]1)NC(=O)[C@@H]1CCC(=O)N1` [S3718 Leuprolide Acetate.cdx], the cell viability came to 102%.
Turning to `Cc1onc(-c2c(F)cccc2Cl)c1C(=O)N[C@@H]1C(=O)N2[C@@H]1SC(C)(C)[C@@H]2C(=O)O` [Flucloxacillin sodium], the cell viability is 94.3%.
On the same count and under the same terms, in the case of `CC(CCc1ccccc1)NCC(=O)c1ccc(O)c(C(N)=O)c1` (centres undefined) [Labetalone hydrochloride] it was 108%; in that of `COc1cc(C(=O)N(CCCc2ccccc2)Cc2ccc(CC(=O)O)cc2)cc(OC)c1C`, 99.5%.
Still for that read-out and setting: as for `O=C1N=C(O)NC1(c1ccccc1)c1ccccc1` [Phenytoin sodium (Dilantin)], the figure is 96.8%.
Same read-out and setting: as for `Cn1c(Nc2ccc(C(F)(F)F)cc2)nc2cc(Oc3ccnc(-c4ncc(C(F)(F)F)[nH]4)c3)ccc21`, the figure is 47.5%; as for `CCc1cncnc1N1CCN(Cc2nc3ccc(C(F)(F)F)cc3[nH]2)CC1`, 73.1%; as for `N#Cc1cc(-c2n[nH]c(-c3ccncc3)n2)ccn1` [Topiroxostat], 94%.
In the case of `O=C1c2c(O)cc(O)cc2OC(c2ccc(O)c(O)c2)C1O` (centres undefined) [Taxifolin (Dihydroquercetin)], the cell viability turned out to be 91.6%.
The same measure, in the same setting: in the case of `CC1(C)CCCC2(C)C1CCC1(C)OCCC12` (single isomer, unassigned; (-)) [(-)-Ambroxide] it was 99.7%; in that of `CCOc1nc2cccc(C(=O)OC(C)OC(=O)OC3CCCCC3)c2n1Cc1ccc(-c2ccccc2-c2nn[nH]n2)cc1` (centres undefined) [Candesartan cilexetil (Atacand)], 75.5%; in that of `COc1cc2c(=O)c3c(O)c([C@@H]4O[C@H](CO[C@@H]5OC[C@](O)(CO)[C@H]5O)[C@@H](O)[C@H](O)[C@H]4O)c(O)cc3oc2cc1O` [Polygalaxanthone III], 98%.
Regarding `O=[N+]([O-])c1ccc2c(c1)S(=O)(=O)C=C2` [Stattic], the cell viability was found to be 0.74%.
The same measure, in the same setting: as for `CC(C)OC(=O)OCOP(=O)(CO[C@H](C)Cn1cnc2c(N)ncnc21)OCOC(=O)OC(C)C` [Tenofovir Disoproxil Fumarate], the figure is 82.2%; as for `CC(=O)OC(C)(C)CCC(=O)[C@](C)(O)[C@H]1[C@H](O)C[C@@]2(C)[C@@H]3CC=C4[C@@H](C[C@H](O)[C@@H](O)C4(C)C)[C@]3(C)C(=O)C[C@]12C` [Curcurbitacin IIA], 77.4%.
On the same count and under the same terms, as for `CC(C)NC[C@@H](C(=O)N1CCN(c2ncnc3c2[C@H](C)C[C@H]3O)CC1)c1ccc(Cl)cc1` [Ipatasertib (GDC-0068)], the figure is 86.3%; as for `O=C1C(=Cc2cccnc2)C(=O)c2ccccc21`, 116%.
As to `N[C@@H](CSC(c1ccccc1)(c1ccccc1)c1ccccc1)C(=O)O`, the cell viability amounted to 34.4%.
As for `CC(C)=CC[C@@H](O)C1=CC(=O)c2c(O)ccc(O)c2C1=O` [Shikonin], the cell viability was determined as 0.87%.
Still for that read-out and setting: as for `C[C@H]1CN(C[C@H](Cc2ccccc2)C(=O)NCC(=O)O)CC[C@@]1(C)c1cccc(O)c1` [Alvimopan dihydrate], the figure is 101%.
Still for that read-out and setting: as for `CC(=O)O[C@H]1CC(=O)OC(C)(C)[C@@H]2CC(=O)[C@]3(C)[C@H](CC[C@@]4(C)[C@@H](c5ccoc5)OC(=O)[C@H]5O[C@]543)[C@@]12C` [Nomilin], the figure is 97.8%.
Consider `CC(C)(C)c1nc(-c2ccc(NC(=O)Nc3cccc(C(F)(F)F)c3)c3ccccc23)c2c(N)nccn12` [kira6], for which the cell viability worked out at 12.4%.
For the compound `COc1ccc2[nH]c([S+]([O-])Cc3ncc(C)c(OC)c3C)nc2c1` (centres undefined) [Omeprazole (Prilosec)], the cell viability was determined as 95.6%.
Same read-out and setting: in the case of `COc1ccc2cc([C@H](C)C(=O)O)ccc2c1` [Naproxen Sodium] it was 96.2%; in that of `C#C[C@]1(O)CC[C@H]2[C@@H]3CCC4=CCCC[C@@H]4[C@H]3C(=C)C[C@@]21CC` [Desogestrel], 78.7%.
Still for that read-out and setting: as for `COc1ccc2c(c1)c(C1=C(c3c[nH]c4ccccc34)C(=O)NC1=O)cn2CCCN(C)C`, the figure is 74.5%.
For the compound `C[C@@H]1CC[C@]2(C(=O)O[C@@H]3O[C@H](CO)[C@@H](O)[C@H](O)[C@H]3O)CC[C@]3(C)C(=CC[C@@H]4[C@@]5(C)CC[C@H](O)[C@@](C)(CO)[C@@H]5CC[C@]43C)[C@@H]2[C@]1(C)O` [Pedunculoside], the cell viability came to 113%.
`CCc1cc(Nc2nccc(-c3c(-c4ccc(OC)c(C(=O)Nc5c(F)cccc5F)c4)nc4ccccn34)n2)c(OC)cc1N1CCC(N2CCN(S(C)(=O)=O)CC2)CC1`: the cell viability came out at 97.3%.

Values taken from the supplement of paper PMC10981050.
